Here are results for 30 compounds from PubChem BioAssay (Tox21).

Each structure is given as a SMILES string. Inconclusive results are not listed. Activity calls are given as the source filed them. Unless noted, the call rests on the fitted dose curve; in most records, active means well fitted curve in the direction sought with a large enough effect in the repeat runs; inconclusive means weak or mixed curves; inactive means no such curve, though single readings can be large; an effect the other way counts as inactive or inconclusive.

Experiment [1] is described as follows: qHTS assay to identify small molecule antagonists of the estrogen related receptor (ERR) signaling pathway - cell viability counter screen (AID 1224818). Further: series mostly up to about 46 µM. A digest of the protocol:
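Fluorescence from CellTiter-Fluor, read 30 min after reagent addition at 37 C, measured viability of ERR cells exposed to compounds for 17.5 h. Cells had settled 6 h before dosing.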

Experiment [2] can be described thus: qHTS assay to identify small molecule antagonists of the estrogen related receptor (ERR) signaling pathway (AID 1224819; further: nearly all actives have a fitted effect of over 50% in size; further: potency means the concentration at half of the fitted maximal effect). A digest of the protocol: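 Luminescence readout (One-Glo, 30 min, RT) of ERR cell line after 18 h compound exposure at 37 C; cells seeded 2,000/well, pre-incubated 6 h, compounds pinned from DMSO stocks.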
A short description of experiment [3]: qHTS assay to identify small molecule agonists of the estrogen related receptor (ERR) signaling pathway (AID 1224820). Further: potency means the concentration at half of the fitted maximal effect. A digest of the protocol:
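Following a 6 h settling period, 2,000 ERR cells per well receive DMSO-dissolved compounds by pin tool and incubate 18 h at 37 C; agonist activity is scored from One-Glo luminescence read 30 min post-addition.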

For experiment [4], the system named is estrogen-related receptor alpha (ERRalpha) with PGC-1alpha coactivator, human. Briefly: qHTS assay to identify small molecule antagonists of the estrogen related receptor signaling pathway with the pleiotropic PPARgamma coactivator (PGC) (AID 1224821; calls by dose curve; further: nearly all actives have a fitted effect of over 50% in size; further: potency means the concentration at half of the fitted maximal effect). A digest of the protocol:
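Screening used NTP's PGC/ERR cells, dosed via pin tool with compound in DMSO alongside positive and negative controls. After 18 h at 37 C, One-Glo reagent sat 30 min at room temperature before luminescence detection.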

Experiment [5] in a line: qHTS assay to identify small molecule antagonists of the estrogen related receptor signaling pathway with the pleiotropic PPARgamma coactivator (PGC) cell viability counter screen (AID 1224822; further: series mostly up to about 46 µM). An outline of the steps:
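Fluorescence read-out of CellTiter-Fluor after 30 min at 37 C; PGC/ERR cells, 2,000 per well, had been exposed to DMSO-dissolved compounds for 17.5 h following a 6 h pre-incubation.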

Experiment [6] in a line: qHTS assay to identify small molecule agonists of the estrogen related receptor signaling pathway with the pleiotropic PPARgamma coactivator (PGC) (AID 1224823). Further: potency means the concentration at half of the fitted maximal effect. A digest of the protocol:
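In this quantitative high-throughput screen, an 18 h, 37 C treatment of PGC/ERR cells with compounds in DMSO preceded a One-Glo luminescence read taken after 30 min at room temperature.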

On to `N=c1ccn2c(n1)O[C@H]1C(O)[C@@H](CO)O[C@H]12` (stereo not given in full), for which the Potency result in experiment [1], in experiment [2], in experiment [3], in experiment [4], in experiment [5] and in experiment [6] was “inactive” in each case.

In the case of `CN1C2CCC1CC(OC(=O)C(O)c1ccccc1)C2` (stereo not given), the Potency result in experiment [1], in experiment [2], in experiment [3], in experiment [4], in experiment [5] and in experiment [6] was “inactive” each time.

`Brc1c(Br)c(Br)c2n[nH]nc2c1Br`: the Potency result in experiment [1], in experiment [3], in experiment [5] and in experiment [6] was “inactive” in each case. The Potency in experiment [2] was 22 µM (active); in experiment [4], 21.1 µM (active).

For the compound `NCC(O)(CS(=O)(=O)O)c1ccc(Cl)cc1` (stereo not given), the Potency result in experiment [1], in experiment [2], in experiment [3], in experiment [4], in experiment [5] and in experiment [6] was “inactive” each time.

In the case of `CCN(CC)CCOC(=O)c1cc(Cl)c(N)cc1OC`, the Potency result in experiment [1], in experiment [2], in experiment [3], in experiment [4], in experiment [5] and in experiment [6] was “inactive” each time.

Take `Cn1cc(C(=O)OCC2CCN(CCNS(C)(=O)=O)CC2)c2ccccc21`: the Potency result in experiment [1], in experiment [2], in experiment [3], in experiment [4], in experiment [5] and in experiment [6] was “inactive” each time.

For `C=CCn1c(=O)c2c(nc(-c3ccc(S(=O)(=O)O)cc3)n2C)n(C)c1=O`, the Potency result in experiment [1], in experiment [2], in experiment [3], in experiment [4], in experiment [5] and in experiment [6] was “inactive” each time.

`CSc1nc(N)c2ncn([C@@H]3O[C@H](COP(=O)(O)OP(=O)(O)OP(=O)(O)O)C(O)[C@H]3O)c2n1` (stereo not given in full): the Potency entry in experiment [1], in experiment [2], in experiment [3], in experiment [4], in experiment [5] and in experiment [6] was “inactive” in each case.

For `COc1cc(C(O)CO)ccc1OS(=O)(=O)O` (stereo not given), the Potency entry in experiment [1], in experiment [2], in experiment [3], in experiment [4], in experiment [5] and in experiment [6] was “inactive” each time.

As to `CC(C)Cn1c(=O)n(C)c(=O)c2[nH]cnc21`, the Potency entry in experiment [1], in experiment [2], in experiment [3], in experiment [4], in experiment [5] and in experiment [6] was “inactive” each time.

For `COc1cc(CC(=O)O)ccc1O`, the Potency result in experiment [1], in experiment [2], in experiment [3], in experiment [4], in experiment [5] and in experiment [6] was “inactive” throughout.

`CN[C@H](CC(C)C)C(=O)N[C@H]1C(=O)N[C@@H](CC(N)=O)C(=O)N[C@H]2C(=O)N[C@H]3C(=O)N[C@H](C(=O)N[C@H](C(=O)O)c4cc(O)cc(O)c4-c4cc3ccc4O)[C@H](O)c3ccc(c(Cl)c3)Oc3cc2cc(c3O[C@@H]2O[C@H](CO)[C@@H](O)[C@H](O)[C@H]2O[C@H]2C[C@](C)(N)[C@H](O)[C@H](C)O2)Oc2ccc(cc2Cl)[C@H]1O`: the Potency result in experiment [1], in experiment [2], in experiment [3], in experiment [4], in experiment [5] and in experiment [6] was “inactive” in each case.

Regarding `CCCn1c(=O)c(C)cn2nc(N)nc12`, the Potency result in experiment [1], in experiment [2], in experiment [3], in experiment [4], in experiment [5] and in experiment [6] was “inactive” each time.

Turning to `CC[C@H](C)C(=O)O[C@H]1CCC=C2C=C[C@H](C)[C@H](CC[C@@H]3C[C@@H](O)CC(=O)O3)[C@H]21`, the Potency entry in experiment [1], in experiment [2], in experiment [4], in experiment [5] and in experiment [6] was “inactive” throughout. Further, the Potency in experiment [3] was 3.48 µM (active).

As to `COc1ccccc1N1CCN(CCCCN2C(=O)c3ccccc3C2=O)CC1`, the Potency result in experiment [1], in experiment [2], in experiment [3], in experiment [4], in experiment [5] and in experiment [6] was “inactive” each time.

In the case of `N[C@@H](Cc1ccc(O)c(I)c1)C(=O)O`, the Potency result in experiment [1], in experiment [2], in experiment [3], in experiment [4], in experiment [5] and in experiment [6] was “inactive” throughout.

`COc1cc2c(CCNC(C)=O)c[nH]c2cc1O`: the Potency entry in experiment [1], in experiment [2], in experiment [3], in experiment [4], in experiment [5] and in experiment [6] was “inactive” throughout.

For `CC(C)NC[C@H](O)c1ccc(O)c(O)c1`, the Potency entry in experiment [1], in experiment [2], in experiment [3], in experiment [4], in experiment [5] and in experiment [6] was “inactive” throughout.

For `C[N+](C)(C)CCOP(=O)(O)OP(=O)([O-])OC[C@H]1O[C@@H](n2ccc(N)nc2=O)[C@H](O)C1O` (stereo not given in full), the Potency result in experiment [1], in experiment [2], in experiment [3], in experiment [4], in experiment [5] and in experiment [6] was “inactive” in each case.

On to `C[C@@H]1C(=O)NC2=Nc3cccc(Cl)c3CN21`, for which the Potency result in experiment [1], in experiment [2], in experiment [3], in experiment [4], in experiment [5] and in experiment [6] was “inactive” throughout.

Consider `Nc1nc(Nc2ccccc2)nc2c1ncn2[C@@H]1O[C@H](CO)C(O)[C@H]1O` (stereo not given in full), for which the Potency result in experiment [1], in experiment [2], in experiment [3], in experiment [4] and in experiment [5] was “inactive” throughout. Moreover, the Potency in experiment [6] was 1.44 µM (active).

As to `NC1C=CC=C(C(=O)O)C1` (stereo not given), the Potency entry in experiment [1], in experiment [2], in experiment [3], in experiment [4], in experiment [5] and in experiment [6] was “inactive” throughout.

With `O=S(=O)(c1cccc2c(I)cccc12)N1CCCNCC1`, the Potency result in experiment [1], in experiment [2], in experiment [3], in experiment [4], in experiment [5] and in experiment [6] was “inactive” in each case.

Regarding `CCCCCCCCCCCCCCCCCCOC[C@H](COP(=O)([O-])OCC[N+](C)(C)C)OC`, the Potency result in experiment [1], in experiment [2], in experiment [3], in experiment [4], in experiment [5] and in experiment [6] was “inactive” each time.

In the case of `N[C@H](C(=O)O)[C@H](O)C(=O)O`, the Potency entry in experiment [1], in experiment [2], in experiment [3], in experiment [4], in experiment [5] and in experiment [6] was “inactive” in each case.

On to `NC(=S)c1ccc[n+]([C@@H]2O[C@@H](COP(=O)([O-])OP(=O)(O)OC[C@H]3O[C@@H](n4cnc5c(N)ncnc54)[C@H](OP(=O)(O)O)C3O)C(O)C2O)c1` (stereo not given in full), for which the Potency entry in experiment [1], in experiment [2], in experiment [3], in experiment [4] and in experiment [5] was “inactive” each time. For the same compound, the Potency in experiment [6] is 18.8 µM (active).

In the case of `O=c1cc(O)cc(/C=C/c2ccc(O)c(O)c2)o1`, the Potency result in experiment [1], in experiment [2], in experiment [3], in experiment [4], in experiment [5] and in experiment [6] was “inactive” in each case.

Consider `Nc1nc2c(ncn2[C@@H]2O[C@H](CO)[C@@H](O)[C@@H]2O)c(=O)[nH]1`, for which the Potency entry in experiment [1], in experiment [2], in experiment [3], in experiment [4], in experiment [5] and in experiment [6] was “inactive” in each case.

Take `CC1(C)CCC=[N+]1[O-]`: the Potency result in experiment [1], in experiment [2], in experiment [3], in experiment [4], in experiment [5] and in experiment [6] was “inactive” each time.

For the compound `C=C1C[C@@]23CC[C@H]4[C@@](C)(CCC[C@@]4(C)C(=O)O)[C@@H]2CC[C@]1(O)C3`, the Potency entry in experiment [1], in experiment [2], in experiment [3], in experiment [4], in experiment [5] and in experiment [6] was “inactive” throughout.
